Assay results taken from PubChem BioAssay (NCATS).
Inconclusive results are not listed. Entries that show only a call come without a potency. Calls of active or inactive are those of the source. The call rests on the fitted dose curve; in most records, active means well fitted cell-killing curve with a large enough effect; inconclusive means small, poorly fitted or top-dose-only effect, or effect the other way; inactive means flat fitted curve, though single readings scatter.

tested on: Tov112D; assay: Primary qHTS to identify gynecologic anti-cancer compounds using libraries of approved drugs and bioactive compounds (AID 1345084); settings: Gynecologic cancer cell panel viability, ATPlite luminescence, 48 h; series mostly up to 57.5 µM; further: nearly all actives have a fitted effect of over 55% in size
In short: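 48 h compound exposure at 37 C, 5% CO2; five-point qHTS. ATPlite luminescence readout of cell ATP.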

Row | SMILES | Potency | activity change, negative = cytotoxicity
1 | O=C(/C=C/c1ccc(O)cc1)O[C@H]1[C@@H]2C=CO[C@@H](O[C@@H]3O[C@H](CO)[C@@H](O)[C@H](O)[C@H]3O)[C@@H]2[C@@]2(CO)O[C@@H]12 | inactive | 
2 | COCCN(C)Cc1ccc2nc3sc(C(=O)N(C)C4CCCCC4)cn3c2c1 | inactive | 
3 | CC12CCC3c4ccc(O)cc4CCC3C1CCC2OC1OC(C(=O)O)C(O)C(O)C1O (stereo not given) | inactive | 
4 | COc1cc(CCc2ccccc2)c(C(=O)O)c2c1CC(C(C)(C)O)O2 (stereo not given) | inactive | 
5 | OCc1ccccc1O[C@@H]1O[C@H](CO)[C@@H](O)[C@H](O)[C@H]1O | inactive | 
6 | CC/C=C\C[C@H]1C(=O)C=C[C@@H]1CCCCCCCC(=O)O | inactive | 
7 | CC(NC(=O)CC(=O)O)c1nc2ccccc2c(=O)[nH]1 (stereo not given) | inactive | 
8 | C[C@@H]1CC[C@]2(C(=O)O)CC[C@]3(C(=O)O)C(=CCC4[C@@]5(C)CC[C@H](O[C@@H]6O[C@@H](C)[C@H](O[C@@H]7O[C@H](CO)[C@@H](O)[C@H](O)[C@H]7O)[C@@H](O)[C@H]6O)C(C)(C)C5CC[C@]43C)C2[C@H]1C (stereo not given in full) | inactive | 
9 | COc1ccc(C)c2sc(NC(=O)c3ccncc3)nc12 | inactive | 
10 | NCCOCCOCCNC(=O)Cc1ccc(Nc2nc(NCc3ccc(F)cc3)nc(NCC3CCCCC3)n2)cc1 | inactive | 
11 | Nc1nonc1C(=Nc1ccc(F)c(Cl)c1)NO | inactive | 
12 | CNC(=O)c1ccc2cc([C@@]3(O)CCn4cncc43)ccc2c1 | inactive | 
13 | O=C1NCc2nc3ccccc3c(=O)n2C1Cc1c[nH]c2ccccc12 (stereo not given) | inactive | 
14 | CCCCCCc1cccc(NC(=O)[C@H](N)CCP(=O)(O)O)c1 |  | 3.09% [at 11.6 µM] (inactive)
15 | CC1CCC2C(C)(C)CC(C)(CO)C2(O)C1C(=O)O (stereo not given) | inactive | 
16 | CC(C)(C)NCC(O)COc1cccc2c1CCCC2=O (stereo not given) | inactive | 
17 | COC(=O)C1=CO[C@@H](O[C@@H]2O[C@H](CO[C@@H]3O[C@H](COC(=O)/C=C/c4ccc(O)cc4)[C@@H](O)[C@H](O)[C@H]3O)[C@@H](O)[C@H](O)[C@H]2O)[C@@H]2C(CO)=CC[C@H]12 | inactive | 
18 | C=CC(C)(O)CC/C=C(\C)C(=O)OCC1OC(OC2CCC3(C)C(CCC4(C)C3CC=C3C5CC(C)(C)C(O)CC5(C(=O)O)CCC34C)C2(C)C)C(O)C(OC2OC(CO)C(O)C(OC3OC(CO)C(O)C(OC4OC(COC5OC(CO)C(O)C(O)C5O)C(O)C(O)C4O)C3O)C2O)C1O (stereo not given) |  | -3.38% [at 6.55 µM] (inactive)
19 | COC1C=C([C@@H]2CC=C3[C@@]4(C)C(CC[C@]32C)[C@@]2(C)C=CC(=O)C(C)(C)C2C[C@H]4OC(C)=O)C(=O)O1 (stereo not given in full) | inactive | 
20 | Cc1c(N2C(=O)c3ccc(C(=O)O)cc3C2=O)c(=O)n(-c2ccccc2)n1C | inactive | 
21 | CC[C@H]1OC(=O)[C@H](C)[C@@H](OC2C[C@@](C)(OC)[C@@H](O)[C@H](C)O2)[C@H](C)[C@@H](OC2O[C@H](C)C[C@H](NC)[C@H]2O)[C@](C)(O)C[C@@H](C)CN(C)[C@H](C)[C@@H](O)[C@]1(C)O (stereo not given in full) | inactive | 
22 | C=C1C2(CCC(=O)OC2(C)C)CC(OC(=O)/C(C)=C/C)C2(C)C13OC14C(=O)OC(C)(C(=O)C12C(=O)OC4C)C3OC(C)=O (stereo not given) | inactive | 
23 | C=C1C(=O)OC2/C=C(\C)CC/C=C(\C(=O)O)CC/C=C(\C)CCC12 (stereo not given) | inactive | 
24 | CC(C)c1nc(N(C)S(C)(=O)=O)nc(-c2ccc(F)cc2)c1/C=C/[C@@H](O)C[C@@H](O)CC(=O)O | inactive | 
25 | C=C1C[C@]23C[C@H]1CC[C@H]2[C@@]12C=C[C@H](O)[C@@](C)(C(=O)O1)[C@H]2[C@@H]3C(=O)O | inactive | 
26 | COC1C2=C(COC2=O)C2(C)CCCC(C)(CO)C2C1OC(=O)c1ccccc1 (stereo not given) | inactive | 
27 | CC1CCCC2OC2C(=O)c2c(O)cc(O)cc2CC(=O)O1 (stereo not given) | inactive | 
28 | C[C@@H]1C(=O)O[C@H]2CC34[C@H]5C[C@@H](C(C)(C)C)C36[C@@H](OC(=O)[C@@H]6O)O[C@@]4(C(=O)O5)[C@]21O (stereo not given in full) | inactive | 
29 | CC(C)C(C#N)O[C@@H]1O[C@H](CO[C@@H]2OC[C@](O)(CO)[C@H]2O)[C@@H](O)[C@H](O)[C@H]1O (stereo not given in full) | inactive | 
30 | CC[C@H]1OC(=O)[C@H](C)[C@@H](O[C@H]2C[C@@](C)(OC)[C@@H](O)[C@H](C)O2)[C@H](C)[C@@H](O[C@@H]2O[C@H](C)C[C@H](N(C)C)[C@H]2O)[C@@](C)(O)C[C@@H](C)[C@@H]2N[C@@H](COCCOC)OC([C@H]2C)[C@]1(C)O | inactive | 
